Measured values taken from PubChem BioAssay AID1245 (Sanford-Burnham Center for Chemical Genomics, 2008).
Values without a mark were called inactive. Active and inactive are the calls of the source. No rule for the calls is given here.

Experiment: displacers of FITC-Puma-BH3 from Bcl-B – biochemical, fluorescence polarization, Puma-BH3 peptide, counter-screen for TR3-derived Bcl-B inhibitor project, dose response (AID 1245)
Settings: Bcl-B/FITC-Puma-BH3 fluorescence polarization binding

Row | Compound | EC50
1 | Cc1ccc(C)n1-c1ccc(Br)cc1C(=O)O | 1 µM (active)
2 | Cc1cc(C)nc(/N=C(/N)Nc2cccc(N)c2)n1 | > 25 µM
